Results filed as inconclusive are left out. Entries that show only a call come without a potency. Activity calls are given as the source filed them. Calls follow the shape of the dose curve; as a rule, active = well fitted curve in the direction sought with a large enough effect; inconclusive = small, poorly fitted or top-dose-only effect, or another doubt; inactive = no such curve, though single readings can be large; an effect the other way counts as inactive or inconclusive.
Also: nearly all actives have a fitted effect of over 70% in size.

A short description of one assay: Primary qHTS for inhibitors of nuclear receptor binding SET domain protein 2 (NSD2) in an isogenic RCH-ACV NSD2 p.E1099K mutant (9B) (AID 1645876). The following applies: RCH-ACV NSD2 E1099K (9B) viability, CellTiter-Glo, 72 h; series mostly up to 44.9 µM.
For the compound `COc1ccc(CC(NC(C)=O)C(=O)O)cc1` (stereo unspecified), the Potency entry is “inactive”.
Take `Cc1c(Cc2ccc3ccccc3n2)c2cc(F)ccc2n1CC(=O)O`: the Potency entry is “inactive”.
With `CC(=O)NC(Cc1c[nH]c2ccccc(=O)c12)C(=O)O` (stereo unspecified), the Potency entry was “inactive”.

A further assay can be described thus: Primary qHTS for inhibitors of nuclear receptor binding SET domain protein 2 (NSD2) in an RCH-ACV wild type WT cells (2C) (AID 1645877). The following applies: RCH-ACV (leukaemia line) NSD2 WT (2C) viability, CellTiter-Glo, 72 h; series mostly up to 44.9 µM.
Take `COc1ccc(CC(NC(C)=O)C(=O)O)cc1` (stereo unspecified): the Potency entry was “inactive”.
Still for that read-out and setting: for `Cc1c(Cc2ccc3ccccc3n2)c2cc(F)ccc2n1CC(=O)O` the value was “inactive”; for `CC(=O)NC(Cc1c[nH]c2ccccc(=O)c12)C(=O)O` (stereo unspecified), “inactive”.

The values above are taken from PubChem BioAssay (NCATS).
